Format in all cases: functional
The target of assay [1] is Solute carrier family 2, facilitated glucose transporter member 1 (Homo sapiens) (UniProt P11166). Nature of the assay: ST_JUDE_LEISH: Cytotoxicity at 2uM final concentration against transgenic Leishmania Mexicana promastigotes LmGLUT1 that are glucose transport deficient and complemented with the human glucose transporter GLUT1. Activity is measured by DNA content using SYBR green in vitro.

Assay [2] deals with Hexose transporter 1 (Plasmodium falciparum) (UniProt O97467). Kind of assay: ST_JUDE_LEISH: Cytotoxicity at 2uM final concentration against transgenic Leishmania Mexicana promastigotes LmPfHT that are glucose transport deficient and complemented with the Plasmodium falciparum hexose transporter. Activity is measured by DNA content using SYBR green in vitro.
Assay [3] concerns the target Glucose transporter (Leishmania mexicana) (UniProt O61059). Nature of the assay: ST_JUDE_LEISH: Cytotoxicity at 2uM final concentration against transgenic Leishmania Mexicana promastigotes LmGT2 that are glucose transport deficient and complemented with the L. Mexicana glucose transporter 2. Activity is measured by DNA content using SYBR green in vitro.

Chain of Solute carrier family 2, facilitated glucose transporter member 1 (Homo sapiens) (P11166 whole entry): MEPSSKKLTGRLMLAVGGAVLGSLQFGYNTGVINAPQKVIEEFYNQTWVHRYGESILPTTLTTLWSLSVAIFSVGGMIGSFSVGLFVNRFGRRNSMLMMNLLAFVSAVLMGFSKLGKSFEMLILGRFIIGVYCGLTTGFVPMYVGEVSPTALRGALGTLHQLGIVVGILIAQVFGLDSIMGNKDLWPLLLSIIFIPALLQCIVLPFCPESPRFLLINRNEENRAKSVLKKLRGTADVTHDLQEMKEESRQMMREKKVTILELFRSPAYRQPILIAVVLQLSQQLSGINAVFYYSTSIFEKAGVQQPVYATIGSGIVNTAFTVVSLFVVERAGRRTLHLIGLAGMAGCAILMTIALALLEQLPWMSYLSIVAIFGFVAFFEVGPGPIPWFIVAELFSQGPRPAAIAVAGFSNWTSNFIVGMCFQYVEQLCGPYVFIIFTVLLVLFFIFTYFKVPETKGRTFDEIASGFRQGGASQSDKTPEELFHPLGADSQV

Turning to `c1ccc(CN2CCC(NCc3ccccc3-c3cccc(CNCc4ccc5c(c4)OCO5)c3)CC2)cc1`, the inhibition in assay [1] was -2.53%; in assay [2] it was -0.36%; in assay [3], 0.7%.
In the case of `CCc1cn2c3c(cc(C(=O)N[C@@H](Cc4cccc(Cl)c4)[C@H](O)CNC4CC4)cc13)N(C)S(=O)(=O)CC2`, the inhibition in assay [1] is -0.47%; in assay [2], -1.46%; in assay [3] it was -2.88%.
Regarding `CCCc1cc(NC2CCN(C)CC2)nc(Nc2cccc(OC)c2)n1`, the inhibition in assay [1] came out at 8.68%; in assay [2] it was 6.18%; in assay [3], 6.84%.
The matching figures for `CN1Cc2cc(NC(=O)/C=C/c3ccccc3Cl)ccc2C(C)(C)C1`: 10.7%, 8.21% and 6.98%.
Take `O=C(Nc1ccon1)c1cc(-c2cccnc2)nc2ccc(Br)cc12`: the inhibition is 2.83% in assay [1], 5.32% in assay [2] and 0.72% in assay [3].
As to `O=C(Nc1ccc(F)cc1)c1cnc(N2CCN(c3ccncc3)CC2)c(Cl)c1`, the inhibition is 16% in assay [1], 10.4% in assay [2] and 3.86% in assay [3].
On the same counts, the results for `COc1ccc(Nc2nccc(N3CCC(NC(=O)c4cccc(NC(C)=O)c4)C3)n2)cc1` (stereo not given) are 0.39%, 0.61% and 1.86%.
The matching figures for `O=C(NCC1CCN(Cc2cccc(C(F)(F)F)c2)C1)c1cc(-c2cccc(C(F)(F)F)c2)cs1` (stereo not given): 3.9%, 2.69% and 5.94%.
On the same counts, the results for `O=C(NCCCCN1CC=C(c2ccc3c(c2OCC2CC2)CCCC3)CC1)c1ccc(-c2ccc(C(F)(F)F)cc2)cc1` are 5.41%, 5.39% and 5.23%.
Regarding `CCc1nnc2sc(-c3cccc(NC(=O)c4ccc(C)c([N+](=O)[O-])c4)c3)nn12`, the figures for the inhibition in assay [1], in assay [2] and in assay [3] were 7.69%, 3.97% and 2.48%, respectively.
On the same counts, the results for `O=C(NCC1CCN(CCN2CCc3ccc4c(c3C2)OCO4)CC1)c1ccc(-c2ccc(C(F)(F)F)cc2)cc1` are 2.17%, 4.3% and 1.81%.
In the case of `CN1CCN(CCCCNc2c3ccccc3nc3ccccc23)CC1`, the inhibition turned out to be 23% in assay [1], 11.7% in assay [2] and 14.6% in assay [3].
For the compound `O=C(CCn1cncn1)N1CCCC(c2[nH]c3ccccc3c2-c2ccncc2)C1` (stereo not given), the inhibition in assay [1] was -2.2%; in assay [2] it was -3.57%; in assay [3] it was 1.39%.
On the same counts, the results for `CC(CNC(=O)c1cc2c(Cl)cc(Cl)cc2[nH]1)CNc1cc(=O)c2ccccc2[nH]1` (stereo not given) are -0.17%, 1.37% and 2.08%.
On to `CCCCC1=CC2C(=O)C(C(=O)OC)=CN=C2C=C1OCc1ccccc1` (stereo not given), for which the inhibition is -0.41% in assay [1], -2.57% in assay [2] and -1.77% in assay [3].
On the same counts, the results for `COc1ccc2nccc([C@@H](O)CN3CCC(NCc4ccc5c(n4)NC(=O)CS5)C(F)C3)c2c1` (stereo not given in full) are 2.08%, 1.5% and 1.99%.
The matching figures for `N#Cc1ccc2c(c1)CCN(CCC1CCC(NC(=O)/C=C/c3ccc(F)c4ccccc34)CC1)CC2` (stereo not given): 16.1%, 20.9% and 11.4%.
The matching figures for `CC(C)CNCc1ccc(OCc2cccc(COc3ccc(CNCC(C)C)cc3I)c2)c(I)c1`: 2.2%, 1.42% and 2.23%.
Consider `Cc1cc(C)cc(OCC(O)CN(Cc2cc(Cl)cc(Cl)c2)C(=O)Nc2ccccc2Cl)c1` (stereo not given), for which the values for the inhibition in assay [1], in assay [2] and in assay [3] were 2.01%, 1.42% and -7.19%, respectively.
On the same counts, the results for `Clc1cc2c(Nc3ccc(Oc4ccccc4)cc3)ccnc2cc1-c1ccc(CNCCN2CCOCC2)o1` are -1.44%, -0.57% and -0.03%.
For the compound `O=C(NCc1ccc(C(=O)N2CCC(N3CCCCC3)CC2)cc1)c1cc(-c2cccc(C(F)(F)F)c2)ccc1O`, the inhibition in assay [1] was found to be 7.73%; in assay [2] it was 6.4%; in assay [3] it was 7.14%.
The matching figures for `Cc1cc(N[C@@H](Cc2ccccc2)C(=O)NCCOc2ccccc2)nc(Nc2ccccc2)n1`: 6.08%, 6.54% and 2.62%.
The matching figures for `CCCCN(CCCC)CCOc1cc2c(cc1OC)CCN2C(=O)/C=C/c1ccccc1Cl`: 1.13%, 1.58% and -0.32%.
`NC1=NC2(CCCC2)C(c2ccc(Cl)c(Cl)c2)C(N)=N1` (stereo not given): the inhibition in assay [1] turned out to be 2.63%; in assay [2] it was 3.21%; in assay [3] it was 4.7%.
On the same counts, the results for `COc1cc(OC)nc(C(Sc2ccc(NC(=O)c3cccs3)cc2)c2ccccc2)n1` (stereo not given) are 6.79%, 4.81% and 0.29%.
The matching figures for `COc1ccc(CNCCc2cccs2)cc1-c1ccc(OC)c(S(=O)(=O)NCCN2CCCC2)c1`: 3.2%, 1.85% and 3.49%.
In the case of `Cc1cccc2nc(-c3cccc(-c4cccc(CNCc5cnn(-c6ccccc6)n5)c4)c3)[nH]c12`, the inhibition in assay [1] amounted to 0.8%; in assay [2] it was 1.43%; in assay [3], 2.51%.
The matching figures for `COCCn1c(C)cc(C(=O)CN2C(=O)NC(C)(c3ccc(C(C)(C)C)cc3)C2=O)c1C` (stereo not given): -1.09%, 1.07% and 1.71%.
In the case of `O=C(CCCC(=O)Nc1ccc(C2=NCCN2)cc1)Nc1ccc(C2=NCCN2)cc1`, the values for the inhibition in assay [1], in assay [2] and in assay [3] were 0.86%, 0.54% and -0.14%, respectively.
On to `COc1ccccc1CCCN1C(=O)C(c2ccccc2)(c2ccccc2)N=C1N`, for which the inhibition in assay [1] is 4.43%; in assay [2], 0.97%; in assay [3], 1.36%.
On the same counts, the results for `CCCNCc1ccc(-c2ccc(CN(CCOC)C(=O)[C@H]3CCCO3)cc2)nc1` are 4.56%, 4.55% and 4.1%.
In the case of `CC(C)Cc1cn(-c2nc(-c3nc4ccccc4[nH]3)cs2)c2cc(Cl)ccc12`, the inhibition in assay [1] was determined as 6.36%; in assay [2], 6.84%; in assay [3] it was 7.38%.
On the same counts, the results for `CN1CCN(Cc2nc(-c3ccc4c(Nc5ccc(F)c(O)c5)ccnc4c3)cs2)CC1` are 7.7%, 1.76% and 0.94%.
The matching figures for `CCOc1cc2ncnc(Nc3ccc(OCc4ccccc4F)c(Cl)c3)c2cc1OCC`: -0.1%, 2.22% and 0.76%.
The matching figures for `CCOc1ccc2[nH]c(C)cc(=NN=Cc3ccncc3)c2c1`: 0.75%, 0.8% and -2.05%.

By inhibition is commonly meant the drop in the measured response relative to a control, in per cent.

For the origin of these results see ChEMBL document CHEMBL3433997, “St. Jude Leishmania screening dataset” (2016).
